Experimental findings from PubChem BioAssay (NCATS) are described below.

Each structure is given as a SMILES string. Records with an inconclusive call do not appear. Active and inactive are the calls of the source. Calls come from the whole dose curve; as a rule, active = well fitted curve in the direction sought with a large enough effect; inconclusive = small, poorly fitted or top-dose-only effect, or another doubt; inactive = no such curve, though single readings can be large; an effect the other way counts as inactive or inconclusive. Square brackets hold non-standard residues; d marks the D form. Peptide text beside a SMILES is read from it. Orn = NCCC[CH](N)C(=O)O

In one assay the test system is 3D7. The experiment in a line: qHTS profiling for inhibitors of Plasmodium falciparum proliferation (AID 504749). Note: nearly all actives have a fitted effect of over 60% in size. Note: potency is the fitted concentration of half-maximal effect. The conditions noted are these: P. falciparum in erythrocytes, SYBR Green DNA, 72 h; series mostly up to 28.7 µM. An outline of the steps: (§1)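 Readout was DNA-dye fluorescence from lysed cultures, ex 485/em 535 nm. Parasitized red cells had grown 72 h with compound; data scaled between 0.29 uM artemisinin and DMSO wells and corrected using vehicle-only plates.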

Another assay relates to AS120. The description is as above. The conditions noted are these: P. falciparum in erythrocytes, SYBR Green DNA, 72 h; series mostly up to 28.7 µM. An outline of the steps:
as §1

In a further assay the test system is ATS95. The description is as above. The settings on record: P. falciparum in erythrocytes, SYBR Green DNA, 72 h; series mostly up to 28.7 µM. A digest of the protocol:
as §1

A further assay concerns CP191. The description is as above. The settings on record: P. falciparum in erythrocytes, SYBR Green DNA, 72 h; series mostly up to 28.7 µM. An outline of the steps:
as §1

Another assay relates to CP211. Described as above. The settings on record: P. falciparum in erythrocytes, SYBR Green DNA, 72 h; series mostly up to 28.7 µM. A digest of the protocol: as §1
For a further assay, the system named is CP247. The assay is described as above. The settings on record: P. falciparum in erythrocytes, SYBR Green DNA, 72 h; series mostly up to 28.7 µM. A digest of the protocol:
as §1

A further assay relates to CP250. The description is as above. The conditions noted are these: P. falciparum in erythrocytes, SYBR Green DNA, 72 h; series mostly up to 28.7 µM. An outline of the steps:
as §1

A further assay deals with CP262. The assay is described as above. The settings on record: P. falciparum in erythrocytes, SYBR Green DNA, 72 h; series mostly up to 28.7 µM. An outline of the steps: as §1
The test system of another assay is CP297. The description is as above. The settings on record: P. falciparum in erythrocytes, SYBR Green DNA, 72 h; series mostly up to 28.7 µM. A digest of the protocol:
as §1

A further assay has as its system CP335. Described as above. The conditions noted are these: P. falciparum in erythrocytes, SYBR Green DNA, 72 h; series mostly up to 28.7 µM. A digest of the protocol:
as §1

The next assay has as its system Dd2. Described as above. The settings on record: P. falciparum in erythrocytes, SYBR Green DNA, 72 h; series mostly up to 28.7 µM. An outline of the steps:
as §1

The next assay relates to ECU. The assay is described as above. The settings on record: P. falciparum in erythrocytes, SYBR Green DNA, 72 h; series mostly up to 28.7 µM. A digest of the protocol:
as §1

A further assay concerns N140. The description is as above. The settings on record: P. falciparum in erythrocytes, SYBR Green DNA, 72 h; series mostly up to 28.7 µM. A digest of the protocol:
as §1

The next assay relates to P93_24. Described as above. The settings on record: P. falciparum in erythrocytes, SYBR Green DNA, 72 h; series mostly up to 28.7 µM. An outline of the steps: as §1
The test system of a further assay is PAD. Described as above. The settings on record: P. falciparum in erythrocytes, SYBR Green DNA, 72 h; series mostly up to 28.7 µM. A digest of the protocol:
as §1

A further assay relates to TAB113. The description is as above. The settings on record: P. falciparum in erythrocytes, SYBR Green DNA, 72 h; series mostly up to 28.7 µM. A digest of the protocol: as §1
For a further assay, the system named is TAB165. The description is as above. The settings on record: P. falciparum in erythrocytes, SYBR Green DNA, 72 h; series mostly up to 28.7 µM. A digest of the protocol: as §1
Assay [1] deals with Cytochrome P450 3A4 (Homo sapiens) (UniProt P08684). The experiment in a line: qHTS Assay for Activators of Cytochrome P450 3A4 (AID 885). Note: nearly all actives have a fitted effect of over 65% in size. A digest of the protocol:
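Signal was normalized against complete inhibition by 57 uM ketoconazole. The reaction used 20nM CYP3A4 with 25uM Luciferin-PPXE, 10-min compound preincubation and a 60-min NADPH-supported step at RT.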
On the technique in general: qHTS replaces the single test concentration by a dilution series.

Sequence of Cytochrome P450 3A4 (Homo sapiens) (P08684 whole entry, looked up): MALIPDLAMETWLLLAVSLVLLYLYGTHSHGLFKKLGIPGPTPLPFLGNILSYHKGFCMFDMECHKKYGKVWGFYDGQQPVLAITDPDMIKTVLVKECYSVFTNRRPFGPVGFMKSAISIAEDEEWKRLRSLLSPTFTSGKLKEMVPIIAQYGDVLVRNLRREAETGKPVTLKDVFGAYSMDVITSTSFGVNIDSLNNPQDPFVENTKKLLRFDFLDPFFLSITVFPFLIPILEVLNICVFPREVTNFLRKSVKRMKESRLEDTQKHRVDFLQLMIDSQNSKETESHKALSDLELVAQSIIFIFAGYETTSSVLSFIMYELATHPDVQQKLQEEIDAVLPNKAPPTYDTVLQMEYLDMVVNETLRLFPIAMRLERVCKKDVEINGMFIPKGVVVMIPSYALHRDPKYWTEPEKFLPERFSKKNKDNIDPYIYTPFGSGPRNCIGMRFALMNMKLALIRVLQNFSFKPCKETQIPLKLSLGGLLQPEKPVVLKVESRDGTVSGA

Regarding `CNCC(=O)NC(CCCN=C(N)N)C(=O)NC(C(=O)NC(Cc1ccc(O)cc1)C(=O)NC(C(=O)NC(Cc1cnc[nH]1)C(=O)N1CCCC1C(=O)NC(C)C(=O)O)C(C)C)C(C)C` (stereo not given), the Potency entry in the assay on 3D7, with AS120, in the assay on ATS95, in the assay on CP191, with CP211 and in the assay with CP247 was “inactive” each time. The Potency result in the assay on CP250, in the assay on CP262, with CP297, with CP335, in the assay on Dd2 and in the assay with ECU was “inactive” throughout. For the same compound, the Potency result in the assay with N140, in the assay with P93_24, with PAD, in the assay on TAB113 and with TAB165 was “inactive” in each case.
As to `CCC(C)C1NC(=O)C(Cc2ccc(O)cc2)NC(=O)C(N)CSSCC(C(=O)N2CCCC2C(=O)NC(CC(C)C)C(=O)NCC(N)=O)NC(=O)C(CC(N)=O)NC(=O)C(CCC(N)=O)NC1=O` (stereo not given), the Potency result with 3D7, in the assay with AS120, with ATS95, with CP191, in the assay with CP211 and with CP250 was “inactive” in each case. In addition, the Potency entry with CP262, with CP297, in the assay on CP335, in the assay with Dd2, in the assay with ECU and in the assay on N140 was “inactive” throughout. For the same compound, the Potency entry in the assay on P93_24, in the assay with PAD, with TAB113 and with TAB165 was “inactive” throughout.
For the compound `COc1cc(OC)c2c(c1)OC(c1ccccc1)CC2=O` (stereo not given), in assay [1], the Potency entry is “inactive”.
With `CC(N)C(=O)NCC(=O)NC1CSSCC(C(=O)O)NC(=O)C(CO)NC(=O)C(C(C)O)NC(=O)C(Cc2ccccc2)NC(=O)C(C(C)O)NC(=O)C(CCCCN)NC(=O)C(Cc2c[nH]c3ccccc23)NC(=O)C(Cc2ccccc2)NC(=O)C(Cc2ccccc2)NC(=O)C(CC(N)=O)NC(=O)C(CCCCN)NC1=O` (stereo not given), the Potency entry with 3D7, in the assay with AS120, in the assay with ATS95, with CP191, in the assay on CP211 and in the assay with CP247 was “inactive” throughout. Moreover, the Potency result in the assay with CP250, in the assay with CP262, in the assay on CP297, with CP335, in the assay with Dd2 and in the assay on ECU was “inactive” each time. The Potency result in the assay on N140, in the assay with P93_24, in the assay on PAD, in the assay on TAB113 and in the assay with TAB165 was “inactive” throughout.
Consider `Cn1cc(O)nc1NC(=O)Nc1cccc(Cl)c1`, for which the Potency entry with 3D7, with AS120, in the assay on ATS95, in the assay with CP211, in the assay with CP247 and with CP297 was “inactive” each time. Also, the Potency result with CP335, with Dd2, in the assay on ECU, in the assay with N140, with P93_24 and with PAD was “inactive” throughout. Further, the Potency result with TAB113 and with TAB165 was “inactive” in each case.
For the compound `C=CC1=C(C(=O)O)N2C(=O)[C@@H](NC(=O)C(N=O)c3csc(N)n3)[C@H]2SC1` (stereo not given in full), the Potency result in the assay with 3D7, in the assay with AS120, in the assay on ATS95, with CP191, in the assay with CP211 and with CP247 was “inactive” in each case. Also, the Potency entry in the assay with CP250, in the assay on CP262, in the assay on CP297, with CP335, in the assay on Dd2 and in the assay with ECU was “inactive” throughout. The Potency result with N140, in the assay with P93_24, in the assay on PAD, with TAB113 and in the assay on TAB165 was “inactive” in each case.
Take `COC(=O)CCC(C)C1CCC2C3C(C[C@H](O)C12C)C1(C)CC[C@@H](O)CC1C[C@H]3O` (stereo not given in full): the Potency entry in assay [1] was “inactive”.
Regarding `O=c1cc(-c2ccc(O)cc2)oc2cccc(O)c12`, in assay [1], the Potency result was “inactive”.
Regarding `COc1ccc(-c2nc3ccc(C4=C(C)CC(=O)NN4)cc3[nH]2)cc1`, the Potency result in the assay on CP191, in the assay on CP250, in the assay with CP262 and with CP335 was “inactive” in each case.
As for `O=C1CC(c2ccccc2O)Oc2ccc(O)cc21` (stereo not given), the Potency result in [1] is “inactive”.
Still for that read-out and setting: as for `COc1ccc2c(c1OC)C(Cc1ccccc1)N1CCc3cc4c(cc3C1=C2)OCO4` (stereo not given), the entry is “inactive”.
With `CC(C)CC1NC(=O)C(CCCN)NC(=O)C(C(C)C)NC(=O)C2CCCN2C(=O)C(Cc2ccccc2)NC(=O)C(CC(C)C)NC(=O)C(CCCN)NC(=O)C(C(C)C)NC(=O)C2CCCN2C(=O)C(Cc2ccccc2)NC1=O` (stereo not given) (cyclo(FPV[Orn]LFPV[Orn]L); configuration not given here), the Potency in the assay with AS120 is 2.8 nM (active); with ATS95 it was 0.9 nM (active); in the assay on CP191, 2.8 nM (active); in the assay with CP211, 1.3 nM (active); in the assay with CP247, 2.8 nM (active); with CP250, 2 nM (active). Besides, the Potency in the assay with CP297 was 1.2 nM (active); in the assay with CP335, 0.5 nM (active); in the assay with Dd2 it was 1.1 nM (active); in the assay on ECU it was 3.2 nM (active); in the assay with N140 it was 1.3 nM (active); with P93_24, 2 nM (active). For the same compound, the Potency in the assay on PAD is 0.8 nM (active); with TAB113, 2.2 nM (active); in the assay with TAB165, 1.3 nM (active).
